Screening data from PubChem.
RE007 growth inh: less growth of the S. pombe RE007 Vpr strain; Potency, µM (top dose mostly 92.2 µM), for inactives: top-dose activity change, negative = less growth, usual class: inhibitors; actives 0.21% (n = 360,000); AID 651644; S. pombe RE007 Vpr strain, BacTiter-Glo ATP luminescence, 24 h; active = well fitted falling curve with a large enough effect; inconclusive = small, poorly fitted or top-dose-only effect; inactive = no such curve, though single readings can be large or run the other way; also: % is scaled to controls: 0 for no effect and ±100 for the full control effect; nearly all actives have a fitted effect of over 50% in size
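Fission yeast strain RE007, carrying one chromosomally integrated HIV-1 vpr copy, was seeded at OD 0.01 in PMG+AL medium with 23 nL pinned compound. After 24 h at 30 °C and 99% humidity, viability was read by BacTiter-Glo luminescence.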
SARS PLpro yeast: SARS-CoV PLP inhibition in yeast; S. cerevisiae expressing SARS-CoV PLpro, growth rescue; Potency, µM (series often up to 32.9 µM), for the others: at the top dose activity, positive = growth rescue, most hits filed as activators; actives 0.19% (n = 330,000); also: 0% is about no effect; nearly all actives have a fitted effect of over 55% in size
Pf growth 96h: P. falciparum growth inhibition at 96 hours | P. falciparum luciferase reporter growth, 96 h | Potency, µM (top dose mostly 28.7 µM), for the others: top-dose activity change, negative = inhibition, actives largely listed as inhibitors | actives 6.9% (n = 320,000) | AID 504834; active = well fitted inhibition curve with a large enough effect; inconclusive = small, poorly fitted or top-dose-only effect, or another doubt; inactive = no such curve, though single readings can be large or run the other way; also: % is scaled to controls: 0 for no effect and ±100 for the full control effect
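Readout is luminescence from an integrated firefly luciferase in P. falciparum. Red cells, 2% hematocrit and 0.05% parasitemia final, were cultured with compound through two parasite generations (96 hours) at 37 C, 5% CO2.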
Pf growth 48h: P. falciparum growth inhibition at 48 hours (one generation) | actives 5.9% (n = 310,000) | AID 504832 | Potency, µM (top dose mostly 28.7 µM), for inactives: at the highest dose activity change, negative = inhibition, usual class: inhibitors | P. falciparum luciferase growth in erythrocytes, 48 h; active = well fitted inhibition curve with a large enough effect; inconclusive = small, poorly fitted or top-dose-only effect, or another doubt; inactive = no such curve, though single readings can be large or run the other way; also: % is scaled to controls: 0 for no effect and ±100 for the full control effect
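Parasite viability was followed by luminescence of a genomically integrated firefly luciferase. Cultures held 0.1% parasitemia at 2% hematocrit (final), incubated under 5% CO2 at 37 C.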
NS1 inh: inhibitors of influenza NS1 protein function. Potency, µM (highest dose often 46.1 µM), without a hit: at the top dose activity, positive = more growth. actives 0.4% (n = 270,000). AID 2326; also: actives are rising curves; nearly all actives have a fitted effect of over 50% in size
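Compounds were scored for reversing the slow growth caused by influenza A NS1 in S. cerevisiae, measured by optical density at 600 nm. Assay medium contained 2% galactose at pH 6.0; NS1-free yeast of the same strain were the positive control.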
* hit, by the source's call; ? = inconclusive; / = not tested or not shown; [ ] = dose if it differs, or a comment. Sampled rows, rich in hits. Any-hit rate of the full collection: about 9.5%. Unless noted, calls follow the shape of the full dose curve. Potency is read from the fitted curve at half-maximal effect.

SMILES	RE007 growth inh	SARS PLpro yeast	Pf growth 96h	Pf growth 48h	NS1 inh
COc1cc2c(cc1OC)CN(c1ccc(-c3ccccc3OC)nn1)CC2	?	-3%	6%[5.75 µM]	5.2µM*	-78%
COc1ccc(C2=NC(=O)/C(=C\c3cc(OC)c(OC)c(OC)c3)O2)cc1	0%	-2%	0.93µM*	16%	2%
CC(C)c1oc(=O)cc2c1[C@@H](O)[C@H]1OC(=O)[C@@]3(C)CC[C@@H](O)[C@@]2(C)C13 (stereo partly drawn)	-4%	13%	2.6µM*	2.9µM*	12%
COCCN(CC1CCCN(C2Cc3ccccc3C2)C1)C(=O)CCC(F)(F)F (stereo not drawn)	8%	-7%	0.41µM*	5%	6%
CCc1c(C2(O)CCCCC2)[nH]c2ccc(C(F)(F)F)cc12	?	-34%	110%	30%	-135%
Cc1ncc(CSC(=N)N)n1Cc1ccccc1	/	/	/	/	3%
O=C(CSc1nnc(CNC(=O)c2c(F)cccc2Cl)o1)Nc1ccccc1	16%	9%	77%	18%	-3%
CC(C)C(=O)N1CCN(c2ccccc2NC(=O)Cc2ccc(Cl)cc2)CC1	-4%	-1%	-3%[5.75 µM]	13µM*	-43%
CCN(CC(=O)Nc1cccc(S(=O)(=O)N2CCCC2)c1)CC(=O)Nc1ccccc1OC	-23%	0%	9.3µM*	?	/
CC[n+]1ccc2cc(OC)c(OC)cc2c1Cc1ccc(OC)c(OC)c1	-4%	3%	?	1.2µM*	0%
COc1ccc(CCN2CC(C(=O)NCc3cccc4[nH]ccc34)CCC2=O)cc1 (stereo not drawn)	-8%	2%	9.3µM*	-16%	3%
CCc1c(C)c(C#N)c2nc3ccccc3n2c1NCc1ccccn1	12%	0%	-1%	?	-2%
CCCCCC(C)NC(=O)c1cc(S(=O)(=O)N2CCCCC2)ccc1N1CCOCC1 (stereo not drawn)	0%	-8%	?	13µM*	/
COc1ccc(-c2csc(NC(=O)Cc3cc(OC)c(OC)c(OC)c3)n2)cc1OC	1%	-3%	12µM*	?	-18%
CN(C)CCC(=O)[C@@]1(O)CC[C@H]2[C@H]3CC=C4C[C@@H](O)CC[C@]4(C)[C@H]3CC[C@]21C	/	/	/	/	-15%
COC(=O)C1=C(c2cccc(OCc3ccccc3)c2)C[C@@H]2CC[C@H]1N2C(=O)NCc1cccc(C(F)(F)F)c1	9%	-3%	?	13µM*	/
O=C1CC(c2ccccc2)c2cc(O)ccc2O1 (stereo not drawn)	-1%	-10%	10µM*	-14%	0%
CC(C)C[C@H](NC(=O)NC1CCCc2ccccc21)C(=O)O (stereo partly drawn)	4%	2%	17%	2.3µM*	6%
CC(C(=O)O)N1CCCCC1 (stereo not drawn)	-11%	1%	0%	?	?
O=C(NC12CC3CC(CC(C3)C1)C2)c1ccc([N+](=O)[O-])cc1	4%	6%	131%	-11%	8%
Cc1ccccc1C(=O)NC1CCN(Cc2nnnn2C(C)(C)C)CC1	19%	1%	46%	6%	2%
CCCCOC(=O)c1ccccc1C(=O)OCCCC	-11%	-2%	-10%	-19%	/
COc1ccc(C(=O)C2CCCN(Cc3ccc4nonc4c3)C2)c(OC)c1 (stereo not drawn)	5%	0%	?	22%	-2%
Cc1ccc(N=C2C(=O)Nc3c(C)cccc32)cc1	2%	13%	10µM*	1%	-18%
O=C(CSc1ccc2nnc(-c3ccccn3)n2n1)Nc1ccc2c(c1)OCCO2	6%	7%	?	/	5%
SMILES	RE007 growth inh	SARS PLpro yeast	Pf growth 96h	Pf growth 48h	NS1 inh
CCC1=Nc2cc(C(=O)NCCCOC)ccc2Sc2ccccc21	20%	-1%	-41%	/	-5%
CC1(C)C2CCC1(C)C(OCCNCCOC(=O)Nc1ccccc1)C2 (stereo not drawn)	22%	-1%	-15%	?	?
Cc1cccc(C(=O)N=c2c(C#N)cc3c(=O)n4cccc(C)c4nc3n2Cc2ccco2)c1	8%	16%	13µM*	/	16%
CCN(C[C@H]1N[C@@](Cc2ccccc2)(C(=O)OC)[C@H]2C(=O)N(C)C(=O)[C@@H]12)C(=O)NC(C)C	-5%	3%	/	/	/
Cc1ccc(/C=N/NC(=O)c2c(-c3ccccc3)noc2C)o1	16%	5%	-2%	3%	2%
NCCNC[C@H](O)CO	/	/	/	/	6%
Cc1nc(Cl)c(Cl)n1CCOc1ccccc1	8%	-2%	?	8.3µM*	1%
CCOC(=O)N1CCN(Cc2ccc(O)c3ncccc23)CC1	-27%	8%	-19%	?	2%
COc1ccc(-n2nnnc2SCC(N)=O)cc1	-1%	1%	/	0%	-3%
O=C1[C@@H]2Cc3c([nH]c4ccccc34)C(c3ccccc3)N2C(=O)CN1C1CC1 (stereo partly drawn)	10%	0%	?	?	-2%
CC(C)n1nc(C(=O)Nc2cccc(S(=O)(=O)N3CCCCC3)c2)c2ccccc2c1=O	19%	11%	?	?	/
CN1CCN(S(=O)(=O)c2ccc(N(C)Cc3c(F)cccc3Cl)nc2)CC1	-6%	-6%	/	/	/
Clc1ccc(-c2noc3c2-c2nc(Cc4cccc5ccccc45)sc2CC3)cc1	-1%	1%	?	?	/
Cc1nc2ccc(Cc3ccc4nc(C)[nH]c4c3)cc2[nH]1	-1%	9%	10µM*	?	8%
Cc1ccc(NC(=O)C2C3CCC(O3)C2C(=O)O)cc1Cl (stereo not drawn)	2%	-15%	13µM*	7%	12%
O=C(Nc1ccccc1Cl)c1cc(=O)c2ccccc2o1	-13%	-3%	12µM*	103%	-11%
Cc1cc(C)c2[nH]c(=O)c(C(c3nnnn3CC3CCCO3)N3CCCC(C)C3)cc2c1 (stereo not drawn)	8%	0%	/	15µM*	-21%
COc1ccc(C(C(=O)NCc2ccccc2)N(Cc2ccco2)C(=O)c2snc(C(N)=O)c2N)cc1 (stereo not drawn)	2%	-2%	1%	?	1%
CCN1CCN(CCNC(=O)c2ccc3c(c2)N(Cc2ccc(F)cc2)C(=O)/C(=C/c2ccccc2)S3)CC1	5%	-6%	3%	6.6µM*	/
Cc1c2c(n3c(nc4ccccc43)c1C#N)N(CCN(C)C)CC2	-3%	0%	74%	2.1µM*	-3%
CC1=CC(C)C2(COC(c3ccc[n+](C)c3)OC2)C(C)C1 (stereo not drawn)	-9%	-1%	10µM*	?	6%
COC(=O)C1=C(c2ccc3ccccc3c2)C[C@@H]2CC[C@H]1N2C(=O)NC1CC1	-8%	-8%	?	?	/
Cc1ccc(CN2C(=O)CCC2(C)c2nnnn2Cc2ccccc2)cc1 (stereo not drawn)	0%	/	/	/	/
O=C(N=Nc1c(O)n(Cc2ccccc2)c2ccccc12)c1cc2ccccc2cc1O	4%	3%	-4%	?	7%
